From PubChem BioAssay AID1159580 (chemical genetic matrix, 2015)
Values joined by “and” are separate entries in the source; they are usually repeats but may differ in a detail not shown here. Identical values can stand only once. Hit rate of the full screen: of about 5,500 compounds, about 2,000 (36%) were called active. Roughly 18% stayed inconclusive and do not appear here. No stated cut-off is given here; in the data, active means normalized growth mostly below about 0.91 (no sharp cut-off); inconclusive means no clear call, values can overlap the other calls; inactive means mostly above about 0.92. The list shows a part of the results.

Experiment: chemical genetic growth profiling, strain panel (AID 1159580);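 further: tested at 20 µM; growth read once vehicle control cultures reached saturation at 30 °C; 1 = growth at the plate median or of vehicle wells; lower values mean less growth of the strain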
Conditions: S. cerevisiae deletion strains, growth OD

Measured: normalized growth

OCc1ccccc1O
inactive: locus YAL021C, strain ccr4, hits give low values 1.02 | locus YAL026C, strain drs2, hits give low values 1.02 | locus YAL030W, strain snc1, hits give low values 1 | locus YBL061C, strain skt5, hits give low values 1.03 | locus YBR009C, strain hhf1, hits give low values 1.02 | locus YBR021W, strain FUR4, hits give low values 1.02 | locus YBR023C, strain chs3, hits give low values 1.02 | locus YBR171W, strain sec66, hits give low values 1.01 | locus YBR229C, strain ROT2, hits give low values 1.02 | locus YBR231C, strain swc5, hits give low values 1.03 | locus YBR279W, strain paf1, hits give low values 1.03 | locus YCL011C, strain gbp2, hits give low values 1.03 | locus YCL016C, strain dcc1, hits give low values 1.02 | locus YCL029C, strain bik1, hits give low values 0.995 | locus YCL069W, strain vba3, hits give low values 1 | locus YCR088W, strain abp1, hits give low values 1.04 | locus YDL005C, strain med2, hits give low values 1.02 | locus YDL035C, strain GPR1, hits give low values 1.02 | locus YDL040C, strain nat1, hits give low values 1.01 | locus YDL074C, strain BRE1, hits give low values 1.04 | locus YDL101C, strain DUN1, hits give low values 1.02 | locus YDL134C, strain PPH21, hits give low values 1.02 | locus YDL185W, strain tfp1, hits give low values 0.992 | locus YDL192W, strain arf1, hits give low values 0.991 | locus YDR001C, strain nth1, hits give low values 1.02 | locus YDR069C, strain doa4, hits give low values 1.03 | locus YDR101C, strain arx1, hits give low values 0.987 | locus YDR137W, strain rgp1, hits give low values 1.02 | locus YDR150W, strain NUM1, hits give low values 1.02 | locus YDR159W, strain sac3, hits give low values 1.05 | locus YDR162C, strain NBP2, hits give low values 1 | locus YDR195W, strain ref2 1.02 | locus YDR297W, strain sur2, hits give low values 1.02 | locus YDR318W, strain mcm21, hits give low values 0.992 | locus YDR334W, strain swr1, hits give low values 1.03 | locus YDR335W, strain msn5, hits give low values 1.03 | locus YDR388W, hits give low values 0.991 | locus YDR392W, strain spt3, hits give low values 1.03 | locus YDR502C, strain sam2, hits give low values 0.988 | locus YEL003W, strain gim4, hits give low values 1.02 | locus YEL037C, strain rad23, hits give low values 1 | locus YEL061C, strain CIN8 (second series), hits give low values 1.01 | locus YEL061C, strain CIN8, hits give low values 1.01 | locus YER015W, strain faa2, hits give low values 0.998 | locus YER016W, strain bim1, hits give low values 1.03 | locus YER110C, hits give low values 0.995 | locus YER111C, strain swi4, hits give low values 0.997 | locus YER155C, strain BEM2 (second series), hits give low values 1.05 | locus YER155C, strain BEM2, hits give low values 1.02 | locus YER167W, strain BCK2, hits give low values 1.01 | locus YFR010W, strain ubp6, hits give low values 1.02 | locus YGL078C, strain dbp3, hits give low values 0.978 | locus YGL086W, strain mad1, hits give low values 1.01 | locus YGL167C, strain pmr1, hits give low values 1.02 | locus YGL173C, strain kem1, hits give low values 1.02 | locus YGL227W, strain vid30, hits give low values 1.03 | locus YGL240W, strain doc1, hits give low values 1.05 | locus YGL248W, strain PDE1, hits give low values 1.02 | locus YGL253W, strain hxk2, hits give low values 1.02 | locus YGR135W, strain pre9, hits give low values 0.982 | locus YGR252W, strain gcn5, hits give low values 0.994 | locus YHR013C, strain ard1, hits give low values 1.06 | locus YHR027C, strain rpn1, hits give low values 1.02 | locus YHR030C, strain SLT2, hits give low values 1.01 and 1.09 | locus YHR079C, strain IRE1 (second series), hits give low values 0.977 | locus YHR079C, strain IRE1, hits give low values 1.09 | locus YHR094C, strain hxt1, hits give low values 0.982 | locus YHR129C, strain ARP1, hits give low values 1.02 | locus YHR142W, strain chs7, hits give low values 1.03 | locus YHR200W, strain rpn10, hits give low values 0.995 | locus YIL066C, strain RNR3, hits give low values 1.02 | locus YIL073C, strain SPO22, hits give low values 0.949 | locus YIL125W, strain kgd1, hits give low values 0.993 | locus YIR030C, strain dcg1, hits give low values 0.989 | locus YJL092W, strain hpr5, hits give low values 1.02 | locus YJL095W, strain BCK1 (second series), hits give low values 1.02 | locus YJL095W, strain BCK1, hits give low values 1.02 and 1.04 | locus YJL115W, strain asf1, hits give low values 1.03 | locus YJL129C, strain trk1, hits give low values 1.01 | locus YJL134W, strain LCB3, hits give low values 1.02 | locus YJL154C, strain vps35, hits give low values 1.02 | locus YJL164C, strain tpk1, hits give low values 1.02 | locus YJL166W, strain qcr8, hits give low values 1.02 | locus YJL168C, strain set2, hits give low values 0.99 | locus YJL187C, strain SWE1 (second series), hits give low values 1.02 | locus YJR043C, strain POL32, hits give low values 1.02 | locus YJR066W, strain TOR1, hits give low values 1.01 | locus YJR075W, strain HOC1, hits give low values 1.02 | locus YKL009W, strain mrt4, hits give low values 0.988
